Active and inactive are the calls of the source. How the source made its calls: active means hit-call score of the fitted dose curve at least 0.9, where 1 is the maximum; inactive means score below 0.9.

Read-out in this assay: matrix metalloproteinase-10 (MMP10), MMP10 (gene 4319)
In words: LTEA_HepaRG_MMP10: Life Technologies and Expression Analysis (LTEA) Assay for matrix metalloproteinase-10 (MMP10) using HepaRG (AID 2283517). The settings on record: mRNA level, 48 h; actives raise or lower the signal. As to the method: LTEA_HepaRG is a cell based, multiplexed-readout assay that uses HepaRG, a human liver cell line, with measurements taken at 48 hours after chemical dosing on a 96-well plate.LTEA_HepaRG_MMP10 is one of 102 assay component(s) measured in the LTEA HepaRG cell culture assay. It is a marker of Fibrosis.Data from the assay component LTEA_HepaRG_MMP10 was analyzed into 1 endpoint. This assay endpoint, LTEA_HepaRG_MMP10, was analyzed with bidirectional fitting relative to DMSO as the negative control and baseline of activity. Using a type of inducible reporter, measures of mRNA induction for gain or loss-of-signal activity can be used to understand regulation of transcription factor activity. To generalize the intended target to other relatable targets, this assay endpoint is annotated to the protease intended target family, where the subfamily is matrix metalloproteinase.
A total of 1060 chemcials from the ToxCast library were tested in eight-point concentration-response experiments. Cell culture and cytotoxicity assays were conducted at Thermo Fisher Scientific's Custom Services facility (Madison, WI). A single lot of human HepaRG cells (Thermo Fisher Scientific, Frederick, MD) was used for the cell culture experiments. 96-well format collagen type I coated plates of human HepaRG cells were prepared using established methods. Briefly, cryopreserved HepaRG cells were thawed, plated at a density of approximately 100,000 cells/well in HepaRG Thaw, Plate, and General Purpose media (HPRG770, Thermo Fisher Scientific), and incubated for 48 hours. 0.5% DMSO was selected as vehicle control to balance the requisite need of DMSO in HepaRG cultures to maintain differentiation (for example, baseline metabolism, proportions of hepatocytes vs. cholangiocytes), while enabling further hepatic receptor pathway activation (for example, PXR and CAR) in response to chemical exposure. 48 hours after plating, the culture medium was replaced with HepaRG Serum-Free Incudtion Media. Cells were exposed to each test chemical in duplicate and maintained in CO2 incubators for another 48 hours. Chemical plates were thawed to room temperature and 200x concentrations of treatment groups were prepared. 8-point conentration-reponse curves were made with the highest exposure at 100 uM, followed by half-log dilutions, all in 0.5% DMSO. Each test plate contained variouse controls, induction positive controls (1mM phenobarbital), cytotoxicity positive controls ([…] aflatoxin B1), vehicle controls (0.5% DMSO), and total lysis controls (0.5% DMSO). Cell morphology images were taken using an Essen IncuCyte FLR automated microscope, with six 96-well plates imaged in about 24 minutes. Images were captured and exported and JPEG files. Spent culture media was transfered to black-well plates for the LDH assay, and remaining media was sorted at -80 C for later use. Cells were treated with RLT buffer and frozen until shipped for gene expression analysis. Total RNA was isolated from the cell suspension in 75 uL of Buffer RLT (Qiagen, Germantown, MD 20874) by Quintiles/Expression Analysis (Durham, NC) using a custom isolation procedure. Total RNA from each plate well was transferred to a preamplification plate. Fluidigm's 96.96 Dynamic ArrayTM (Fluidigm, Amsterdam, the Netherlands) technology was used for gene expression analyses by quantitative reverse transcription polymerase chain reaction (qRT-PCR, performed by Quintiles/Expression Analysis, Durham, NC)89. Standard TaqManTM Assays (Applied Biosystems/ThermoFisher Scientific, Foster City, CA) were used to assess the expression of 93 genes selected based on their selectivity and sensitivity to important hepatic receptors known to be modulated by environmental chemicals; importance in human hepatocyte functionality; and hepatotoxicity. […]
`CCCCCCCCCC(=O)O`: the compound was called inactive.

Take `CC(C)(c1cc(Br)c(O)c(Br)c1)c1cc(Br)c(O)c(Br)c1`: the outcome was inactive.

For `CN(C[C@@H](CC[N+]12CCC(C3CCCCC3)(CC1)CC2)c1ccc(Cl)c(Cl)c1)C(=O)c1cc(C(F)(F)F)cc(C(F)(F)F)c1`, the AC50 is 9.43 µM (active).

Consider `Cc1ccc(C(C)C)cc1`, for which the compound was called inactive.

`OC12N=C(c3ccccc3)SC1Cc1cc(Cl)ccc12` (stereo not given): the concentration at half-maximal activity (AC50) is 72.8 µM (active).

For the compound `c1ccc2ccccc2c1`, the compound was called inactive.

With `O=C=NCCCCCCN=C=O`, the compound was classed as inactive.

Consider `COc1ccc2cc(S(=O)(=O)N[C@H](CC(=O)N[C@H](Cc3ccc(CN4[C@H](C)CCC[C@@H]4C)cc3)C(=O)N(C)C(C)C)c3ccc4c(c3)OCO4)ccc2c1`, for which the AC50 is 24.3 µM (active).

Consider `C[C@]12CC[C@@H]3c4ccc(O)cc4CC[C@H]3[C@@H]1CC[C@H]2O`, for which the compound was classed as inactive.

As for `O=C1c2ccccc2C(=O)N1CCc1noc(-c2ccc(CN3CCCCCC3)s2)n1`, the compound was classed as inactive.

Regarding `CN1C(=O)CC[C@H]1c1cccnc1`, the compound was classed as inactive.

In the case of `Cc1ncc(CO)c(CO)c1O`, the outcome was inactive.

On to `Cc1cc(F)ccc1-c1cc(N2CC[C@@H](O)[C@H]2CO)ncc1N(C)C(=O)C(C)(C)c1cc(C(F)(F)F)cc(C(F)(F)F)c1`, for which the concentration at half-maximal activity (AC50) is 68.7 µM (active).

In the case of `CCO[Si](CCCNC(N)=O)(OCC)OCC`, the outcome was inactive.

For `O=C(O)Cc1cc(I)c(Oc2ccc(O)c(I)c2)c(I)c1`, the AC50 was 81 µM (active).

Turning to `CCCCCCCCCCCCO`, the compound was classed as inactive.

Consider `CCN(CC)C(=O)c1cc(S(=O)(=O)Cc2ccccc2)c(N2CCC(c3ccccc3)CC2)cc1N(CC)CCN(C)C`, for which the concentration at half-maximal activity (AC50) is 30.5 µM (active).

For the compound `CCN(Cc1cccnc1)C(=O)c1cccc(Cl)c1[C@]1(C)C(=O)N(Cc2ccc(OC)cc2OC)c2ccc(Cl)cc21`, the AC50 was 17.7 µM (active).

`NC(=O)c1nc(-c2cccc(-c3cc(F)ccc3OCC(F)(F)C(F)(F)F)c2)n[nH]1`: the call was inactive.

As for `O=C(OCCCCCCOC(=O)c1ccccc1)c1ccccc1`, the compound was called inactive.

In the case of `CCCCCCCC[Si](OCC)(OCC)OCC`, the compound was classed as inactive.

For the compound `O=c1[nH]sc2ccccc12`, the call was inactive.

With `Clc1cc(Cl)c2c(c1)N=C1CCCCCN1C2`, the result was inactive.

`O=C(O)Cn1c(=O)n(Cc2ccc(Br)cc2F)c(=O)c2ccc(Cl)cc21`: the compound was called inactive.

For the compound `COc1cccc([C@H](O)C2CCN(CCc3ccc(F)cc3)CC2)c1OC`, the compound was classed as inactive.

For `Cc1occc1C(=O)Nc1ccc(C(=O)N2CCC(F)(F)/C(=C\C(=O)N3CCC(N4CCCCC4)CC3)c3ccccc32)cc1`, the call was inactive.

Regarding `CC[C@H](NC(=O)c1cc(F)ccc1NS(=O)(=O)c1cccc2cccnc12)c1ccccc1`, the compound was called inactive.

As for `CCCCCCCCOc1ccc(C(=O)c2ccccc2)c(O)c1`, the compound was classed as inactive.

As to `O=C(O)c1ccccc1-n1cc(C(=O)O)c(=O)c2cc(Nc3c(F)cc(F)cc3Cl)c(Cl)cc21`, the compound was called inactive.

Regarding `Cc1cc2c(cc1C(F)(F)F)N(C(=O)Nc1ccc(Oc3cccnc3C)nc1)CC2`, the AC50 was 26.8 µM (active).

Take `NCc1cccc(C2CCN(C(=O)c3ccc(C#Cc4ccccc4F)o3)CC2)c1`: the compound was classed as inactive.

On to `O=c1c(-c2ccc(O)cc2)coc2cc(O)cc(O)c12`, for which the call was inactive.

Regarding `CCCCCCCCOC(=O)c1cc(O)c(O)c(O)c1`, the outcome was inactive.

As to `CCCOC(=O)c1cc(O)c(O)c(O)c1`, the compound was called inactive.

`CC1=CC(=O)/C(=C(/C)O)C(=O)O1`: the call was inactive.

In the case of `Cc1oc2c(NC(=O)c3c(Cl)cccc3Cl)cccc2c1C(C)(C)O`, the AC50 is 70.8 µM (active).

Turning to `COc1cc(C(=O)NC2CCN(C)CC2)ccc1Nc1ncc2c(n1)N(C1CCCC1)CC(F)(F)C(=O)N2C`, the concentration at half-maximal activity (AC50) is 26.3 µM (active).

Regarding `CN1C(=O)N(c2ccccc2Br)Cc2cnc(Nc3ccc4c(c3)OCC(CO)O4)nc21` (stereo not given), the result was inactive.

With `CO[C@H]1/C=C/O[C@@]2(C)Oc3c(C)c(O)c4c(O)c(c(/C=N/N5CCN(C)CC5)c(O)c4c3C2=O)NC(=O)/C(C)=C\C=C\[C@H](C)[C@H](O)[C@@H](C)[C@@H](O)[C@@H](C)[C@H](OC(C)=O)[C@@H]1C`, the compound was called inactive.

Consider `CCCCCCCCCCCC[N+](C)(C)C`, for which the AC50 was 82.4 µM (active).

Values taken from PubChem BioAssay (EPA / NIEHS).
